# Test results taken from article PMC7862700, “An all-to-all approach to the identification of sequence-specific readers for epigenetic DNA modifications on cytosine”.
# What was measured:
# Test in all cases: DAPPL (digital affinity profiling via proximity ligation, sequencing); 10 mM Tris-HCl pH 7.5, 50 mM NaCl, 1 mM DTT, 4% glycerol, room temperature, 30 min; GST-TFs on glutathione beads, 16-mer random dsDNA library, 0.1% formaldehyde crosslink after washing; high values mean tight binding
# FLI1 = target: T1, FLI1 (Homo sapiens, UniProt Q01543 1-452); conditions: protein: recombinant; tags: N-terminal GST; dsDNA, one strand shown
# T1 sequence: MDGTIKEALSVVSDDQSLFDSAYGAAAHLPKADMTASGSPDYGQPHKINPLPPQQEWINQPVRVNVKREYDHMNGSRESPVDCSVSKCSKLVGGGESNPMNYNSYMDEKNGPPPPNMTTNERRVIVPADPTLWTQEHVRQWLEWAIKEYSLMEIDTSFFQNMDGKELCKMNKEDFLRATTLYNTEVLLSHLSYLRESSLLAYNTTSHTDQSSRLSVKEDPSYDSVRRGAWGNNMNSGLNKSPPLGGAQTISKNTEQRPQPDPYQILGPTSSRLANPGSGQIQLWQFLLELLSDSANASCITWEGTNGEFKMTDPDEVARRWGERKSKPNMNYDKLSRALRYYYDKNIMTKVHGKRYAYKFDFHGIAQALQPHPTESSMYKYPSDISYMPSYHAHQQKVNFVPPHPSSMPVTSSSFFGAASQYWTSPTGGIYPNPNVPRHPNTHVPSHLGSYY
# Method in brief: (§1)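 A tag-only sample was pooled with DNA-barcoded human transcription factors that had been expressed in yeast as GST fusions and captured on glutathione beads. The pools were incubated for 30 min at room temperature with 200 nmole of a random double-stranded 16-mer DNA library in Tris/NaCl/DTT/glycerol buffer, then washed, crosslinked with 0.1% formaldehyde, proximity-ligated (BsaI/T4 ligase, 1 h, 37 °C), PCR-amplified and sequenced on an Illumina NextSeq500. Binding signal is each hexamer's read frequency for a factor divided by its frequency for the tag-only sample.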
# ELK1 = target: T2, ELK1 (Homo sapiens, UniProt P19419 1-428); conditions: protein: recombinant; tags: N-terminal GST; dsDNA, one strand shown
# T2 sequence: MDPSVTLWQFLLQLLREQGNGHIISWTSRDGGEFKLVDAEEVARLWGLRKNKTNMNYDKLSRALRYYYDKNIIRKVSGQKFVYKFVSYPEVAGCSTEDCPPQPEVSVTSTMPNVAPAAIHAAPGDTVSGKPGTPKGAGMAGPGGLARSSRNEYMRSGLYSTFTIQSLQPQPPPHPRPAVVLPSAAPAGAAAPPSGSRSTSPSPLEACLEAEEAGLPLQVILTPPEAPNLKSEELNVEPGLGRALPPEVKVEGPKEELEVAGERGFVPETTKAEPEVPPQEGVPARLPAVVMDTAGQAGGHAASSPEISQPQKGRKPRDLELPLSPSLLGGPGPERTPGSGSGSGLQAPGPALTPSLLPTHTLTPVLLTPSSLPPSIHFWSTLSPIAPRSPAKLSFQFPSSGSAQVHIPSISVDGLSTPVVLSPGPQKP
# Method in brief: as §1
# GABPA = target: T3, GABPA (Homo sapiens, UniProt Q06546 1-454); conditions: protein: recombinant; tags: N-terminal GST; dsDNA, one strand shown
# T3 sequence: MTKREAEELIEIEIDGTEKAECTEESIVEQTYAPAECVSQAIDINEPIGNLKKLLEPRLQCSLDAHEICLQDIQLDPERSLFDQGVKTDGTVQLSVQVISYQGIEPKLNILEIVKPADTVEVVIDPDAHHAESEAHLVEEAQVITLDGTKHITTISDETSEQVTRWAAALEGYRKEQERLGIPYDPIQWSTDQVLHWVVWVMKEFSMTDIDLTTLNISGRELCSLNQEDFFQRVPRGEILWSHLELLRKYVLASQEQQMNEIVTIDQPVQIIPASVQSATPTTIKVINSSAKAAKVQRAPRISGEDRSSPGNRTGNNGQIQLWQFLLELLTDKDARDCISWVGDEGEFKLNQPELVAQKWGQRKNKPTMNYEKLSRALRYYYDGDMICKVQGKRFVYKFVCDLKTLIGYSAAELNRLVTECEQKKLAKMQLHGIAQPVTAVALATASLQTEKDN
# Method in brief: as §1
# ERG = target: T4, ERG (Homo sapiens, UniProt P11308 1-479); conditions: protein: recombinant; tags: N-terminal GST; dsDNA, one strand shown
# T4 sequence: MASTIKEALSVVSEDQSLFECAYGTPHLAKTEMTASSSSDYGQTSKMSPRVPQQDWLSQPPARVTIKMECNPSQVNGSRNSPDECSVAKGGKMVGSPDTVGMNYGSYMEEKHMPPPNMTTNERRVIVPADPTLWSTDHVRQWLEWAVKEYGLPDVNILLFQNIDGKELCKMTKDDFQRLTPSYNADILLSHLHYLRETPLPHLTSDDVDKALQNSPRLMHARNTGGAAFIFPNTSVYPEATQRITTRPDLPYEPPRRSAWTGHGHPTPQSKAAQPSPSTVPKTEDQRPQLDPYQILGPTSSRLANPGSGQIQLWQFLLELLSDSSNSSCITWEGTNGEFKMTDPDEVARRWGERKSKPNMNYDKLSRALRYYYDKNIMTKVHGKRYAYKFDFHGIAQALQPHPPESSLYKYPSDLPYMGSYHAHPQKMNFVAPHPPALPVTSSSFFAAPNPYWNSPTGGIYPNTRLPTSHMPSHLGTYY
# Method in brief: as §1
# ELF1 = ELF1 (Homo sapiens, UniProt P32519 1-619); conditions: protein: recombinant; tags: N-terminal GST; dsDNA, one strand shown
# Sequence of ELF1 (P32519 whole entry): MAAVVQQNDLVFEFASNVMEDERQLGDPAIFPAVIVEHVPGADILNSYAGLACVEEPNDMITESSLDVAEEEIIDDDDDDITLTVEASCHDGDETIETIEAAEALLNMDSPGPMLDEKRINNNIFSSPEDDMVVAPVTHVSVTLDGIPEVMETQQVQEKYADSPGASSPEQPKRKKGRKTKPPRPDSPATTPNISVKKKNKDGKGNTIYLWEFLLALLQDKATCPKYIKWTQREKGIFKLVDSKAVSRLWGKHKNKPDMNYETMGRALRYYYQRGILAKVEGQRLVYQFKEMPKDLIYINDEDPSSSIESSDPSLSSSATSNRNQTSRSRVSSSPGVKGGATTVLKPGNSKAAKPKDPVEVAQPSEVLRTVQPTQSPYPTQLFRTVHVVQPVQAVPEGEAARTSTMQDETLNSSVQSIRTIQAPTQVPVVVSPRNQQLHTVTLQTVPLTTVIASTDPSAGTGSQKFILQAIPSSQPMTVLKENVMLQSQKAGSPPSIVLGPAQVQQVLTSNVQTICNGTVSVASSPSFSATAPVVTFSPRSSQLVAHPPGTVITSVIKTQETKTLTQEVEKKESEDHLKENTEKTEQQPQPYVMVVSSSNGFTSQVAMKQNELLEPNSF
# Method in brief: as §1
# EHF = target: T5, EHF (Homo sapiens, UniProt Q9NZC4 1-300); conditions: protein: recombinant; tags: N-terminal GST; dsDNA, one strand shown
# T5 sequence: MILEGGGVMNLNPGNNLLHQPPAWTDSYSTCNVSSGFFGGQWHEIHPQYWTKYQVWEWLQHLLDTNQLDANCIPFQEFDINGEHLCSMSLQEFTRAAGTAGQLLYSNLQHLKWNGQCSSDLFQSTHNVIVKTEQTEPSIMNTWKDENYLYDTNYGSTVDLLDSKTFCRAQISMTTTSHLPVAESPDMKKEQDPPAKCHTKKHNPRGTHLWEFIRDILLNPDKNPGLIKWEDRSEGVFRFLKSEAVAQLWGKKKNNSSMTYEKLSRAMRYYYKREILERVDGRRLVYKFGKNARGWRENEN
# Method in brief: as §1
# SPI1 = SPI1 (Homo sapiens, UniProt P17947 1-270); conditions: protein: recombinant; tags: N-terminal GST; dsDNA, one strand shown
# Method in brief: as §1
# SPIB = SPIB (Homo sapiens, UniProt Q01892 1-262); conditions: protein: recombinant; tags: N-terminal GST; dsDNA, one strand shown
# Sequence of SPIB (Q01892 whole entry): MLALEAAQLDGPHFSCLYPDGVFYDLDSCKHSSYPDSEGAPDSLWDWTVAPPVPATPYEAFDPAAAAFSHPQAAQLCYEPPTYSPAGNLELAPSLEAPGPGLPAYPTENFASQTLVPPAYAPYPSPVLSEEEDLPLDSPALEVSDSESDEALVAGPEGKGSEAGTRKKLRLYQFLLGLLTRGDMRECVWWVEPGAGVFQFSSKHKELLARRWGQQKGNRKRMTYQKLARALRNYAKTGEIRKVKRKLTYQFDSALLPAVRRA
# Method in brief: as §1
# ELK3 = target: T6, ELK3 (Homo sapiens, UniProt P41970 1-407); conditions: protein: recombinant; tags: N-terminal GST; dsDNA, one strand shown
# T6 sequence: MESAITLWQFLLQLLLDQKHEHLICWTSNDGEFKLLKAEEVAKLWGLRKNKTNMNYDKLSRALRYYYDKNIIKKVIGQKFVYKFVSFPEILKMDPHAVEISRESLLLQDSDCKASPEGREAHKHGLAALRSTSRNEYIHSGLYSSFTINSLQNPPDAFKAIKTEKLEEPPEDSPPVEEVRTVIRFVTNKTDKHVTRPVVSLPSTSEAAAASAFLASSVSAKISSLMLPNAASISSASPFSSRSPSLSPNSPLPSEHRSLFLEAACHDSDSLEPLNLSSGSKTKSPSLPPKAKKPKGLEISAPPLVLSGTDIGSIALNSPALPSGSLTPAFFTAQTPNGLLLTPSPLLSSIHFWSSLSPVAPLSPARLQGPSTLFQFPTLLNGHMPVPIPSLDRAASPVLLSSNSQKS
# Method in brief: as §1
# FEV = target: T7, FEV (Homo sapiens, UniProt Q99581 1-238); conditions: protein: recombinant; tags: N-terminal GST; dsDNA, one strand shown
# T7 sequence: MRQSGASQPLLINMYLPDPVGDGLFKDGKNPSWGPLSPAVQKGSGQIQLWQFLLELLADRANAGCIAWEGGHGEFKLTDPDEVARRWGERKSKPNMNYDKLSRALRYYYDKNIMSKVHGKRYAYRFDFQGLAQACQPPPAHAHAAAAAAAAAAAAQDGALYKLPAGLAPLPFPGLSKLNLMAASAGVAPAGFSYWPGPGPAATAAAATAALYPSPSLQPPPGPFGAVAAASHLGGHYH
# Method in brief: as §1
# ETV5 = ETV5 (Homo sapiens, UniProt P41161 1-510); conditions: protein: recombinant; tags: N-terminal GST; dsDNA, one strand shown
# Sequence of ETV5 (P41161 whole entry): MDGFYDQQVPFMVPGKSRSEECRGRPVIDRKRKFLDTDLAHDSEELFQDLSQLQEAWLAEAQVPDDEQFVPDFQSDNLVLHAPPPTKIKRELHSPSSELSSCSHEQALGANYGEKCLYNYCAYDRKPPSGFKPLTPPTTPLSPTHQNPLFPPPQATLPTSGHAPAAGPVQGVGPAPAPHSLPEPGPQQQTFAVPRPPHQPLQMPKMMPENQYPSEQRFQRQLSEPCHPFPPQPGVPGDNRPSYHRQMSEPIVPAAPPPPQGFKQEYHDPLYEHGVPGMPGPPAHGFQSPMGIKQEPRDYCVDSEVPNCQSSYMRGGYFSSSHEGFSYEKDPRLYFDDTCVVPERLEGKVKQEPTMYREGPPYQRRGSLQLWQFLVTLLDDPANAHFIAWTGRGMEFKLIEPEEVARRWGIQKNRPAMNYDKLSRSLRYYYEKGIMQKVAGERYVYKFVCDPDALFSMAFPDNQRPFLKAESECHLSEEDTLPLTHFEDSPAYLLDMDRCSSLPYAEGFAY
# Method in brief: as §1
# HSF1 = HSF1 (Homo sapiens, UniProt Q00613 1-529); conditions: protein: recombinant; tags: N-terminal GST; chain copies: 3; dsDNA, one strand shown
# Sequence of HSF1 (Q00613 whole entry): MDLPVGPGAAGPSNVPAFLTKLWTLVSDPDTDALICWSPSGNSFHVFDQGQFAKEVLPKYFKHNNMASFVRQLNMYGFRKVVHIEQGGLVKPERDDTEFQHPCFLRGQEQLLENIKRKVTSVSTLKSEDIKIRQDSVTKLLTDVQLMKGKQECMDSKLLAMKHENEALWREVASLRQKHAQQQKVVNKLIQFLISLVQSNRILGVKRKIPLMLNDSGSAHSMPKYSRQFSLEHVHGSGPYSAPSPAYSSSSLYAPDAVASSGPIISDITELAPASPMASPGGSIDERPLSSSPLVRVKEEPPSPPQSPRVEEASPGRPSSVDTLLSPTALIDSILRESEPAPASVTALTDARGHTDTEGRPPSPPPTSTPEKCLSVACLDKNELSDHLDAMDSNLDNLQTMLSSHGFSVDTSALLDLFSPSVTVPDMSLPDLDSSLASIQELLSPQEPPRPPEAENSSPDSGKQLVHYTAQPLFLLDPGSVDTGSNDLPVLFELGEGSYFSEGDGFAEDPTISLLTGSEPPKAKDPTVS
# Method in brief: as §1
# SPIC = target: T8, SPIC (Homo sapiens, UniProt Q8N5J4 1-248); conditions: protein: recombinant; tags: N-terminal GST; dsDNA, one strand shown
# T8 sequence: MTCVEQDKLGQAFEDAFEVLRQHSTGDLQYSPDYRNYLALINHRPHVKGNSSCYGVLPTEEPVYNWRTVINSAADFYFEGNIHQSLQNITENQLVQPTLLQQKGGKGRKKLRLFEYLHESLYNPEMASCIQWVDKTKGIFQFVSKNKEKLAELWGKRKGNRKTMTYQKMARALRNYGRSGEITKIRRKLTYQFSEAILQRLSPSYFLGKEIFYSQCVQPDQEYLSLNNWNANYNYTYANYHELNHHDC
# Method in brief: as §1
# ELF4 = ELF4 (Homo sapiens, UniProt Q99607 1-663); conditions: protein: recombinant; tags: N-terminal GST; dsDNA, one strand shown
# Sequence of ELF4 (Q99607 whole entry): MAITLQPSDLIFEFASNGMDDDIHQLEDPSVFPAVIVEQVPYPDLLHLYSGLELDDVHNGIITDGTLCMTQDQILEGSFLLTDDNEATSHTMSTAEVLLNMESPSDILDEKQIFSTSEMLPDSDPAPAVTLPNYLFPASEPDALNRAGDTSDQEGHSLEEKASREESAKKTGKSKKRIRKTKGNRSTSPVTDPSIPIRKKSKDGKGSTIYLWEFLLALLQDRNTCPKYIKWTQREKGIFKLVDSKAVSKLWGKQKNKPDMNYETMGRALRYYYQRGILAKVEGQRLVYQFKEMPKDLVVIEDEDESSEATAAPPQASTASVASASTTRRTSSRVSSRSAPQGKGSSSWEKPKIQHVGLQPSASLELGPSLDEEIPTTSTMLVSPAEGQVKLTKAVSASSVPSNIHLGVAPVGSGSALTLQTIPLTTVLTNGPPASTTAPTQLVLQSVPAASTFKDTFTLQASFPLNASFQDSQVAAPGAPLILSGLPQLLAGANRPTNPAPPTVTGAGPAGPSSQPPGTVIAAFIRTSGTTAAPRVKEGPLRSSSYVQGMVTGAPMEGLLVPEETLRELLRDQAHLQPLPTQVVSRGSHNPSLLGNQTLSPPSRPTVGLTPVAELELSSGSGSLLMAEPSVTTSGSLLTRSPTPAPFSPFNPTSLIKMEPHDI
# Method in brief: as §1
# ELK4 = target: T9, ELK4 (Homo sapiens, UniProt P28324-2 1-405); conditions: protein: recombinant; tags: N-terminal GST; dsDNA, one strand shown
# T9 sequence: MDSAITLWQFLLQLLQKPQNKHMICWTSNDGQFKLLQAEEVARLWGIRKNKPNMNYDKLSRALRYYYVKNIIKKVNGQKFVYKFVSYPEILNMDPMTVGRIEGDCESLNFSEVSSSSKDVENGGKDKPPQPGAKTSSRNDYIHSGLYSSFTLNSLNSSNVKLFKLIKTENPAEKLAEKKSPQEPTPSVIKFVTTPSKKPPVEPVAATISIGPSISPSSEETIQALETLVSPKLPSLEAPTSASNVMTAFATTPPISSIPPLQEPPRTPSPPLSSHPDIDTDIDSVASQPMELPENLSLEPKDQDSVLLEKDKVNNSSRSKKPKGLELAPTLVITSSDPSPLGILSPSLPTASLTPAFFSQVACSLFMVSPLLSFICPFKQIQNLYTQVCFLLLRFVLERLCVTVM
# Method in brief: as §1
# ETV2 = target: T10, ETV2 (Homo sapiens, UniProt O00321 1-342); conditions: protein: recombinant; tags: N-terminal GST; dsDNA, one strand shown
# T10 sequence: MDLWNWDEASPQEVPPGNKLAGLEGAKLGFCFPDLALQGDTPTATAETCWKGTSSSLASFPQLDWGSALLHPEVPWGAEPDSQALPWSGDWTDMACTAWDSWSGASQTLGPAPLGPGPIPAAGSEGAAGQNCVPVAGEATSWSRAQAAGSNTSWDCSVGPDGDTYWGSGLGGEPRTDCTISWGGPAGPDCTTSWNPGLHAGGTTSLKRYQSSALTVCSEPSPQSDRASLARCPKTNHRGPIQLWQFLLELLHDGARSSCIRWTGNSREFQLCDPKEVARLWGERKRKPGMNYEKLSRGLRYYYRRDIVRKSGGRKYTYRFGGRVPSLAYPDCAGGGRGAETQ
# Method in brief: as §1
# ELF3 = target: T11, ELF3 (Homo sapiens, UniProt P78545 1-371); conditions: protein: recombinant; tags: N-terminal GST; dsDNA, one strand shown
# T11 sequence: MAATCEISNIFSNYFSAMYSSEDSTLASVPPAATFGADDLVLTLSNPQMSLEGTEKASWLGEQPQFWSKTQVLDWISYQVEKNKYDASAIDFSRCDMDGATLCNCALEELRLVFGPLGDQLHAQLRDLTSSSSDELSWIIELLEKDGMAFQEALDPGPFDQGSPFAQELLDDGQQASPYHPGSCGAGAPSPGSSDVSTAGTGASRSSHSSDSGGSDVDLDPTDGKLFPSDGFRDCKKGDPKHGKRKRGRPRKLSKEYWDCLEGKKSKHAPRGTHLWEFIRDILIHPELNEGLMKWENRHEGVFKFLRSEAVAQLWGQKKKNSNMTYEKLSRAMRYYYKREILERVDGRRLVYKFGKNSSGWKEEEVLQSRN
# Method in brief: as §1
# CRX = CRX (Homo sapiens, UniProt O43186 1-299); conditions: protein: recombinant; tags: N-terminal GST; dsDNA, one strand shown
# Sequence of CRX (O43186 whole entry): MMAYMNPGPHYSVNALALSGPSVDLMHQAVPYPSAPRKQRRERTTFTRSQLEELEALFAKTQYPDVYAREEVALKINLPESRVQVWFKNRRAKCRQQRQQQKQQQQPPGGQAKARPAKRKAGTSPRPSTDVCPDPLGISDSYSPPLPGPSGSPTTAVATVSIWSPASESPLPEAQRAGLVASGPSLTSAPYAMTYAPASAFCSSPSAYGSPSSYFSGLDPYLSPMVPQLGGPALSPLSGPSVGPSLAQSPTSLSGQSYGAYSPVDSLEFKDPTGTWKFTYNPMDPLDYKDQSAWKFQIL
# Method in brief: as §1
# ETV1 = ETV1 (Homo sapiens, UniProt P50549 1-477); conditions: protein: recombinant; tags: N-terminal GST; dsDNA, one strand shown
# Sequence of ETV1 (P50549 whole entry): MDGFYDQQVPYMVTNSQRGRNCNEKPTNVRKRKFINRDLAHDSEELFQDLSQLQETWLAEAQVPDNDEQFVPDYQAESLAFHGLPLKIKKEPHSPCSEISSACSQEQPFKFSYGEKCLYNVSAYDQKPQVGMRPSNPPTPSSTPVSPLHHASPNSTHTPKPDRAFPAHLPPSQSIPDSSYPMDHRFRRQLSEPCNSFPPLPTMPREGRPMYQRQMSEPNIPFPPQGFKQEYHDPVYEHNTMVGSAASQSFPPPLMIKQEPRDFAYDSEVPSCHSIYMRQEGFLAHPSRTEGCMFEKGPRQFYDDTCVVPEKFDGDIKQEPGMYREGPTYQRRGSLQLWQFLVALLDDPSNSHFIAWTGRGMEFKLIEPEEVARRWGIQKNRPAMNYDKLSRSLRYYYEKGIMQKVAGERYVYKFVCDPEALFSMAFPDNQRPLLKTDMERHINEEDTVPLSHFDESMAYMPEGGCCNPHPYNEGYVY
# Method in brief: as §1
sequence,measurement,setting,value
TATTTT,binding signal,FLI1,"1.3 fold enrichment (6-mer frequency, TF over GST control)"
same,binding signal,ELK1,"1.3 fold enrichment (6-mer frequency, TF over GST control)"
same,binding signal,GABPA,"1.34 fold enrichment (6-mer frequency, TF over GST control)"
same,binding signal,ERG,"1.39 fold enrichment (6-mer frequency, TF over GST control)"
same,binding signal,ELF1,"1.31 fold enrichment (6-mer frequency, TF over GST control)"
same,binding signal,EHF,"1.44 fold enrichment (6-mer frequency, TF over GST control)"
same,binding signal,SPI1,"1.35 fold enrichment (6-mer frequency, TF over GST control)"
same,binding signal,SPIB,"1.32 fold enrichment (6-mer frequency, TF over GST control)"
same,binding signal,ELK3,"1.36 fold enrichment (6-mer frequency, TF over GST control)"
same,binding signal,FEV,"1.23 fold enrichment (6-mer frequency, TF over GST control)"
same,binding signal,ETV5,"1.39 fold enrichment (6-mer frequency, TF over GST control)"
same,binding signal,HSF1,"1.5 fold enrichment (6-mer frequency, TF over GST control)"
same,binding signal,SPIC,"1.42 fold enrichment (6-mer frequency, TF over GST control)"
same,binding signal,ELF4,"1.4 fold enrichment (6-mer frequency, TF over GST control)"
same,binding signal,ELK4,"1.49 fold enrichment (6-mer frequency, TF over GST control)"
same,binding signal,ETV2,"1.45 fold enrichment (6-mer frequency, TF over GST control)"
same,binding signal,ELF3,"1.36 fold enrichment (6-mer frequency, TF over GST control)"
same,binding signal,CRX,"1.77 fold enrichment (6-mer frequency, TF over GST control)"
same,binding signal,ETV1,"1.48 fold enrichment (6-mer frequency, TF over GST control)"
